Screens from PubChem.
The sample as a whole holds a higher share of hits than the screen did.
CBX7 AlphaScr: CBX7 chromodomain binding inhibitors, primary screen, biochemical, AlphaScreen. AID 1224903, 2016. 66,000 compounds, 1.1% hits. normalised signal (fraction of DMSO) (no concentration beside the values). Chromobox protein homolog 7 (Homo sapiens), O95931. AlphaScreen His6-CBX7 / biotin-H3K27me3 peptide binding; active compounds read low; in the data active means normalised signal below about 0.5
Target sequence (O95931 whole entry, looked up): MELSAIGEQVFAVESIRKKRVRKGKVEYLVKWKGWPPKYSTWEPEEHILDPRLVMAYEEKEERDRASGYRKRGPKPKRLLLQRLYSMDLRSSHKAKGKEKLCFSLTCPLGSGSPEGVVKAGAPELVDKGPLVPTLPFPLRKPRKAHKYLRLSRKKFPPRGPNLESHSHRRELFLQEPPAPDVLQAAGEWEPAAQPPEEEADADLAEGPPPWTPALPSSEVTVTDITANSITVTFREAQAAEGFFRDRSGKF
The depositor's hits bear a star.

SMILES | CBX7 AlphaScr
COc1ccc(-c2nc3ccc(C)cn3c2Nc2ccc(C)cc2)cc1 | 0.98
Cc1cccn2c(Nc3ccc4c(c3)OCCO4)c(-c3ccc(N(C)C)cc3)nc12 | 0.41*
c1ccc(-c2csc(N3CCN(Cc4ccc5c(c4)OCO5)CC3)n2)cc1 | 0.96
CCOC(=O)c1cnc2ccc(C)cc2c1Nc1cccc(C)c1 | 0.99
Cc1cccc(C)c1Nc1c(-c2cccs2)nc2ccccn12 | 1.1
CCc1ccc(-n2cnc3cc(C(=O)NC4CCCC(C)C4C)ccc32)cc1 (stereo not given) | 0.83
COc1ccc(-c2cn(-c3ccc(Cl)cc3)c(S(=O)(=O)CC(=O)Nc3ccccc3C)n2)cc1 | 0.81
COc1cc(OC)cc(C(=O)N2CC(=O)Nc3ccc(Br)cc3C2c2ccc(F)cc2)c1 (stereo not given) | 0.98
CCCCN(CC)S(=O)(=O)c1ccc(C(=O)Nc2nnc(CC)o2)cc1 | 0.079*
COCc1nnc(NC(=O)c2ccc(S(=O)(=O)N3CC(C)OC(C)C3)cc2)o1 (stereo not given) | 0.67
COc1ccccc1C(=O)NCCc1c(C)[nH]c2ccc(OC(F)(F)F)cc12 | 0.64
Cc1[nH]c2ccc(OCc3ccccc3)cc2c1CCNC(=O)c1cccc(Br)c1 | 0.65
N#Cc1nc(COc2ccc(Br)cc2)oc1N1CCCCCC1 | 0.42*
CCCSCCCNC(=O)c1ccc2nc(N3CCOCC3)sc2c1 | 1.1
Cc1cc(C)cc(NC(=O)C2=CCN(S(=O)(=O)c3ccccc3)CC2)c1 | 1.1
COc1ccc(N2CCN(C(c3cccs3)C(C)NS(=O)(=O)c3ccc(F)cc3)CC2)cc1 (stereo not given) | 0.49*
Cc1cc(C)c(-c2csc(NC(=O)c3cccc(Oc4ccccc4)c3)n2)c(C)c1 | 1.1
Cc1cccc(NC(=O)CSc2nnc(CNC(=O)COc3ccc(Cl)cc3)o2)c1 | 1
CCCC1CCC(c2nc(-c3ccc(OC(F)F)cc3)no2)CC1 (stereo not given) | 1.2
Cc1nc2c(C(=O)N3CCCC3)cnn2c(C)c1Cc1ccc(F)cc1Cl | 0.91
COc1ccc(-c2cn(-c3ccc(F)cc3)c(SCC(=O)Nc3cc(F)ccc3F)n2)cc1OC | 0.88
COc1ccc(CCNc2nc(-c3ccc(Cl)cc3)cs2)cc1OC | 0.92
COC(=O)Nc1nc2cc(Oc3ccc4ccccc4c3Br)c(Cl)cc2[nH]1 | 1.1
Cc1oc(-c2cccc(F)c2)nc1CSCC(=O)NC1CCCCC1 | 1.2
CC(NC(=O)C(=O)NCCN1CCOCC1)C(c1cccs1)N1CCN(Cc2ccccc2)CC1 (stereo not given) | 1.2
SMILES | CBX7 AlphaScr
Cn1c(CNc2cc(Cl)ccc2Cl)nc2ccccc21 | 1
COc1ccccc1-c1cc(=O)n(CC(=O)NCc2ccc(Cl)cc2)c2c1CCCC2 | 0.79
O=C(Cn1nc(-c2ccccc2)c2ccccc21)NCc1ccc(F)cc1 | 1.2
Clc1ccc(Nc2c(-c3ccccn3)nc3ccc(Cl)cn23)cc1 | 0.92
Cc1ccc(C(=O)Nc2ccc3c(c2)ncn3-c2ccccc2)cc1 | 0.99
CCOc1cc2[nH]c(=O)n(CCC(=O)NCc3ccccn3)c(=O)c2cc1OCC | 1
CCCCOc1cccc(-c2nc3c(C(=O)OC)c[nH]n3c2NC2CCCCCC2)c1 | 0.46*
CCCn1cc(C2CC(=O)N(c3ccc(Br)cc3)C2=O)c2ccccc21 (stereo not given) | 1.1
CCOC(=O)c1cnc2ccc(OCC)cc2c1N1CCCC1 | 0.9
Cc1ccccc1OCc1nc(C#N)c(N2CCOCC2)o1 | 0.86
CC(NC(=O)CSc1nnnn1-c1ccc(F)cc1)c1ccccc1 (stereo not given) | 0.98
CCN(CC)CC(O)Cn1c(C)c(C)c2ccccc21 (stereo not given) | 0.97
COc1ccccc1CNc1ccc2c(c1)ncn2-c1ccc(C)cc1 | 0.22*
Cc1cccc(C(=O)Nc2ccc(Cl)c(-c3nc4ccccc4o3)c2)c1 | 1.2
CCOC(=O)c1ccc(N2C(=O)CC(NCCc3ccccc3F)C2=O)cc1 (stereo not given) | 1
CCc1c(-c2ccccc2)nc2ccccc2c1C(=O)NCCc1ccc(OC)c(OC)c1 | 0.97
O=C(CCN1Cc2ccccc2C1)Nc1c2c(nc3c1CCC3)CCCC2 | 0.95
O=C(CSCc1ccccc1)Nc1nnc(Cc2ccc(F)cc2)s1 | 1
O=C1CC(NCCc2ccccn2)C(=O)N1c1ccc(Cl)cc1 (stereo not given) | 0.17*
CCN(CCCNC(=O)C1CC(=O)N(CCc2ccccc2)C1)c1cccc(C)c1 (stereo not given) | 0.99
c1cc2c(cc1Nc1nc3nonc3nc1Nc1ccc3c(c1)OCO3)OCO2 | 0.37*
Cc1ccccc1Nc1c(-c2ccccn2)nc2cccc(C)n12 | 0.24*
O=C(c1cc2sccc2n1Cc1ccc(Cl)cc1)N1CCC(C(=O)N2CCCCC2)CC1 | 0.96
O=C(Nc1ccc2oc(-c3ccncc3)nc2c1)c1ccc(-c2ccc(F)cc2)o1 | 0.41*
CCC(Sc1nc2ccccc2[nH]1)C(=O)Nc1nnc(C)s1 (stereo not given) | 1.1
SMILES | CBX7 AlphaScr
COc1ccc(NCC(O)Cn2c(C)c(C)c3ccccc32)cc1 (stereo not given) | 0.56
CN1CCN(c2nc3ccccc3nc2NS(=O)(=O)c2ccc(Br)cc2)CC1 | 0.83
COc1ccc(CCNc2nc(-c3sc(N)nc3C)cs2)cc1OC | 0.35*
O=C(NC1CCCc2ccccc21)c1ccc(NC2=NC3CS(=O)(=O)CC3S2)cc1 (stereo not given) | 0.95
COc1ccc(C(=O)Nc2ccccc2-c2nc3ccccc3s2)cc1 | 1
Cc1[nH]c2ccc(OCc3ccccc3)cc2c1CCNC(=O)COc1ccc(F)cc1F | 0.53
